Experimental data published in the supplement of paper PMC6555819.

How the values were obtained:
Assay in all cases: PBM binding z-score (relative to random genomic background probes); higher = stronger binding; sequences stand for … in GC…GCGATTGACAGCGTAGAATGAAGG
[1] = test system: PPARg:RXRa DBDmut IVT, anti-RXR (DBD mutation: RXRa K156A/R161A, NR concentration 270 nM, RXRa partner concentration 90 nM)
Summary of the method: (§1)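 The probes on custom Agilent 4×180K protein-binding microarrays were double-stranded, with 34-nt variable regions bearing direct-repeat seeds, single-nucleotide variants, half-site ablations and random human genomic background sequences. Incubation lasted 1 h with ligand-free nuclear receptor dimers in PBS pH 7.4, 2% milk, 0.02% Triton X-100, 1 mM DTT, 0.2 mg/mL BSA and 0.4 mg/ml salmon testes DNA. Antibodies against each partner (one per run) detected bound dimers, and fluorescence scans were regression-normalized. Binding z-scores take the random background probes as reference.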

[2] = test system: PPARg:RXRa IVT, anti-PPARg (NR concentration 270 nM, RXRa partner concentration 90 nM)
Summary of the method: as §1

[3] = test system: PPARg DBDmut:RXRa IVT, anti-PPARg (DBD mutation: PPARg1 K132A/R137A, NR concentration 270 nM, RXRa partner concentration 90 nM)
Summary of the method: as §1

[4] = test system: PPARg DBDmut IVT, anti-PPARg (DBD mutation: PPARg1 K132A/R137A, NR concentration 270 nM)
Summary of the method: as §1

[5] = test system: PPARg homodimer (NR concentration 180 nM)
Summary of the method: as §1

[6] = test system: PXR:RXRa (NR concentration 270 nM, RXRa partner concentration 90 nM)
Summary of the method: as §1

[7] = test system: PXR homodimer (NR concentration 270 nM)
Summary of the method: as §1

[8] = test system: RARa:RXR (NR concentration 270 nM, RXRa partner concentration 90 nM)
Summary of the method: as §1

[9] = test system: RARa homodimer (NR concentration 270 nM)
Summary of the method: as §1

[10] = test system: RARb:RXRa (NR concentration 270 nM, RXRa partner concentration 90 nM)
Summary of the method: as §1

[11] = test system: RARb homodimer (NR concentration 270 nM)
Summary of the method: as §1

[12] = test system: RARg:RXRa (NR concentration 270 nM, RXRa partner concentration 90 nM)
Summary of the method: as §1

[13] = test system: RARg homodimer (NR concentration 270 nM)
Summary of the method: as §1

[14] = test system: RXRa DBDmut IVT, anti-RXR (DBD mutation: RXRa K156A/R161A, NR concentration 90 nM)
Summary of the method: as §1

[15] = test system: RXRa homodimer (NR concentration 180 nM)
Summary of the method: as §1

[16] = test system: THRa:RXRa (NR concentration 90 nM, RXRa partner concentration 90 nM)
Summary of the method: as §1

[17] = test system: THRa homodimer (NR concentration 90 nM)
Summary of the method: as §1

[18] = test system: VDR homodimer (NR concentration 270 nM)
Summary of the method: as §1

Q: With CTCGAAAGGTCGTGCTCGGGTGAGTATACCAAAC as the sequence, how does the PBM binding z-score [1] read?
A: 0.705

Q: What about the PBM binding z-score [2] of the same sequence?
A: 1.72

Q: And the PBM binding z-score [3]?
A: 0.595

Q: And the PBM binding z-score [4]?
A: -0.339

Q: What about the PBM binding z-score [5] of the same sequence?
A: 1.58

Q: What about the PBM binding z-score [6] of the same sequence?
A: 3.15

Q: And the PBM binding z-score [7]?
A: -0.25

Q: And the PBM binding z-score [8]?
A: 4.22

Q: What about the PBM binding z-score [9] of the same sequence?
A: -0.17

Q: What about the PBM binding z-score [10] of the same sequence?
A: 3.98

Q: What about the PBM binding z-score [11] of the same sequence?
A: 2.72

Q: And the PBM binding z-score [12]?
A: 5.23

Q: What about the PBM binding z-score [13] of the same sequence?
A: 3.77

Q: What about the PBM binding z-score [14] of the same sequence?
A: 1.4

Q: And the PBM binding z-score [15]?
A: 4.73

Q: What about the PBM binding z-score [16] of the same sequence?
A: 3.75

Q: And the PBM binding z-score [17]?
A: 0.478

Q: And the PBM binding z-score [18]?
A: 0.996

Q: GCTCGGAGGACAAGGTCAGTGCTTTGTCCGTAGA was tested. Which PBM binding z-score [1] did it give?
A: -0.0896

Q: What about the PBM binding z-score [2] of the same sequence?
A: 0.926

Q: And the PBM binding z-score [3]?
A: -1.08

Q: And the PBM binding z-score [4]?
A: -0.85

Q: And the PBM binding z-score [5]?
A: 0.917

Q: And the PBM binding z-score [6]?
A: 1.43

Q: What about the PBM binding z-score [7] of the same sequence?
A: -0.565

Q: What about the PBM binding z-score [8] of the same sequence?
A: 1.37

Q: And the PBM binding z-score [9]?
A: -1.15

Q: And the PBM binding z-score [10]?
A: 3.46

Q: What about the PBM binding z-score [11] of the same sequence?
A: 3.23

Q: What about the PBM binding z-score [12] of the same sequence?
A: 2.82

Q: What about the PBM binding z-score [13] of the same sequence?
A: 3.65

Q: And the PBM binding z-score [14]?
A: 0.477

Q: And the PBM binding z-score [15]?
A: 1.29

Q: And the PBM binding z-score [16]?
A: 2.77

Q: What about the PBM binding z-score [17] of the same sequence?
A: 1.49

Q: What about the PBM binding z-score [18] of the same sequence?
A: 0.406

Q: With CCGACTGGGGCAAGCTTACCATAACGCACAGCCA as the sequence, how does the PBM binding z-score [1] read?
A: 3.86

Q: What about the PBM binding z-score [2] of the same sequence?
A: 2.37

Q: And the PBM binding z-score [3]?
A: -0.563

Q: And the PBM binding z-score [4]?
A: -1.13

Q: What about the PBM binding z-score [5] of the same sequence?
A: -0.678

Q: And the PBM binding z-score [6]?
A: -0.729

Q: And the PBM binding z-score [7]?
A: -0.611

Q: And the PBM binding z-score [8]?
A: -0.807

Q: And the PBM binding z-score [9]?
A: -0.606

Q: And the PBM binding z-score [10]?
A: 0.697

Q: And the PBM binding z-score [11]?
A: -0.00597

Q: What about the PBM binding z-score [12] of the same sequence?
A: 0.179

Q: What about the PBM binding z-score [13] of the same sequence?
A: 0.523

Q: And the PBM binding z-score [14]?
A: 0.00515

Q: What about the PBM binding z-score [15] of the same sequence?
A: -0.0329

Q: And the PBM binding z-score [16]?
A: -0.39

Q: And the PBM binding z-score [17]?
A: -0.624

Q: What about the PBM binding z-score [18] of the same sequence?
A: -0.428

Q: For GCTATTAGTTGAAAGGGCAACGGAATGATTCTCG, which PBM binding z-score [1] is on record?
A: 0.701

Q: What about the PBM binding z-score [2] of the same sequence?
A: 0.992

Q: What about the PBM binding z-score [3] of the same sequence?
A: 1.04

Q: And the PBM binding z-score [4]?
A: 0.361

Q: And the PBM binding z-score [5]?
A: 0.8

Q: And the PBM binding z-score [6]?
A: 0.606

Q: And the PBM binding z-score [7]?
A: 0.255

Q: And the PBM binding z-score [8]?
A: 1.19

Q: What about the PBM binding z-score [9] of the same sequence?
A: 0.995

Q: What about the PBM binding z-score [10] of the same sequence?
A: 1.93

Q: And the PBM binding z-score [11]?
A: 1.94

Q: What about the PBM binding z-score [12] of the same sequence?
A: 1.36

Q: And the PBM binding z-score [13]?
A: 1.26

Q: And the PBM binding z-score [14]?
A: 0.668

Q: And the PBM binding z-score [15]?
A: 1.2

Q: What about the PBM binding z-score [16] of the same sequence?
A: 0.463

Q: What about the PBM binding z-score [17] of the same sequence?
A: -0.221

Q: And the PBM binding z-score [18]?
A: 0.0426

Q: What does the source list for AATACAGGGTCATCGTAGGCCAGACTACGCACAG?
A: PBM binding z-score [1]: 2.63; PBM binding z-score [2]: 4.16; PBM binding z-score [3]: 1.31; PBM binding z-score [4]: 1.03; PBM binding z-score [5]: 2.16; PBM binding z-score [6]: 4.73; PBM binding z-score [7]: 0.736; PBM binding z-score [8]: 4.7; PBM binding z-score [9]: 0.914; PBM binding z-score [10]: 4.5; PBM binding z-score [11]: 2.36; PBM binding z-score [12]: 5.54; PBM binding z-score [13]: 5.13; PBM binding z-score [14]: 3.61; PBM binding z-score [15]: 6.23; PBM binding z-score [16]: 4.74; PBM binding z-score [17]: 1.68; PBM binding z-score [18]: 2.65

Q: For GCTTGGAGGACAAGGTCAGAGCTTTGTCCGTAGA, which PBM binding z-score [1] is on record?
A: 1.24

Q: And the PBM binding z-score [2]?
A: 1.71

Q: And the PBM binding z-score [3]?
A: -1.32

Q: What about the PBM binding z-score [4] of the same sequence?
A: -1.05

Q: And the PBM binding z-score [5]?
A: 0.764

Q: What about the PBM binding z-score [6] of the same sequence?
A: 1.76

Q: And the PBM binding z-score [7]?
A: -0.385

Q: And the PBM binding z-score [8]?
A: 2.05

Q: And the PBM binding z-score [9]?
A: -0.509

Q: What about the PBM binding z-score [10] of the same sequence?
A: 3.48

Q: What about the PBM binding z-score [11] of the same sequence?
A: 3.25

Q: What about the PBM binding z-score [12] of the same sequence?
A: 3.03

Q: And the PBM binding z-score [13]?
A: 3.61

Q: And the PBM binding z-score [14]?
A: 0.782

Q: What about the PBM binding z-score [15] of the same sequence?
A: 2.37

Q: And the PBM binding z-score [16]?
A: 3.02

Q: What about the PBM binding z-score [17] of the same sequence?
A: 1.46

Q: What about the PBM binding z-score [18] of the same sequence?
A: 0.256

Q: How did the PBM binding z-score [1] turn out when CCTACTGGGCCACGAAAGTTCATTGATTCAGTGA was run?
A: 6.16

Q: What about the PBM binding z-score [2] of the same sequence?
A: 5.56

Q: What about the PBM binding z-score [3] of the same sequence?
A: 0.407

Q: What about the PBM binding z-score [4] of the same sequence?
A: 0.518

Q: And the PBM binding z-score [5]?
A: 1.35

Q: What about the PBM binding z-score [6] of the same sequence?
A: 4.97

Q: What about the PBM binding z-score [7] of the same sequence?
A: 6.21

Q: And the PBM binding z-score [8]?
A: 2.03

Q: What about the PBM binding z-score [9] of the same sequence?
A: -0.507

Q: What about the PBM binding z-score [10] of the same sequence?
A: 2.72

Q: What about the PBM binding z-score [11] of the same sequence?
A: 3.23

Q: What about the PBM binding z-score [12] of the same sequence?
A: 2.04

Q: And the PBM binding z-score [13]?
A: 2.29

Q: And the PBM binding z-score [14]?
A: 1.34

Q: And the PBM binding z-score [15]?
A: 1.46

Q: What about the PBM binding z-score [16] of the same sequence?
A: 1.74

Q: And the PBM binding z-score [17]?
A: -0.104

Q: What about the PBM binding z-score [18] of the same sequence?
A: 4.01
